Active and inactive are the calls of the source. The calls were made as follows: active = hit-call score of the fitted dose curve at least 0.9, where 1 is the maximum; inactive = score below 0.9.
Assays:
[1] = APR_HepG2_CellLoss_72hr: Apredica 72-hour HepG2 Assay for Cell Loss (AID 2282915); settings: high-content imaging
Summary of the method: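 Cell number comes from Hoechst 33342-labelled nuclei, imaged at 20x after 3.7% formaldehyde fixation. Dosing was 0.39–200 uM, ten concentrations in duplicate, 0.5% DMSO final, for 72 h. Bidirectional fit relative to DMSO baseline.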

[2] = APR_HepG2_P-H2AX_72hr: Apredica 72-hour HepG2 Assay for H2AX Phosphorylation (AID 2282916); settings: imaging, actives raise or lower the signal;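 also: phospho-histone H2A.x immunostain intensity per cell marking DNA damage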
Summary of the method: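 Following 72 hr treatment with 0.39–200 uM compound, HepG2 cells were formaldehyde-fixed, permeabilized and stained for phospho-H2A.x; signal was measured by high-content imaging and fitted bidirectionally against DMSO controls.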

[3] = APR_HepG2_MitoticArrest_72hr: Apredica 72-hour HepG2 Assay for Mitotic Arrest (AID 2282918); settings: high-content imaging, actives raise or lower the signal
Summary of the method: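 HepG2 cells treated 72 h at 0.39–200 uM, 0.5% DMSO final; formaldehyde-fixed, stained with Hoechst 33342 and phospho-histone H3 antibody, imaged by high-content fluorescence; bidirectional fit versus DMSO.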

[4] = APR_HepG2_MicrotubuleCSK_72hr: Apredica 72-hour HepG2 Assay for Microtubule CSK Stabilty (AID 2282919); settings: HepG2 microtubule cytoskeleton, high-content imaging, actives raise or lower the signal
Summary of the method: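 Read-out is tubulin fluorescence intensity from high-content imaging of HepG2 cells, with nuclei identified by Hoechst 33342. Treatment lasts 72 h at 0.39–200 uM, and curves are fitted bidirectionally against the DMSO negative control.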

[5] = APR_HepG2_P-H2AX_24hr: Apredica 24-hour HepG2 Assay for H2AX Phosphorylation (AID 2282920); settings: high-content imaging, actives raise or lower the signal
Summary of the method: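 HepG2 cells dosed 24 h at 0.39–200 uM (10 points, duplicate, 0.5% DMSO final). Formaldehyde-fixed and permeabilized, then immunostained for phospho-H2A.x with Hoechst. Fluorescence quantified by high-content imaging, fitted bidirectionally versus DMSO.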

[6] = APR_HepG2_StressKinase_72hr: Apredica 72-hour HepG2 Assay for Stress Kinase (AID 2282921); settings: HepG2 stress kinase (phospho-c-Jun) imaging, actives raise or lower the signal
Summary of the method: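 Fluorescence intensity of Cy3-tagged anti-phospho-c-Jun antibody, quantified per cell from Hoechst-defined nuclei across six images per well, served as the read-out following 72 h exposure (0.39–200 uM, 0.5% v/v DMSO).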

[7] = APR_HepG2_NuclearSize_72hr: Apredica 72-hour HepG2 Assay for Nuclear Size (AID 2282925); settings: high-content imaging, actives raise or lower the signal
Summary of the method: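 HepG2; cpd 0.39–200 uM, 10 conc, duplicate; 72 h; DMSO 0.5% v/v; fix 3.7% formaldehyde 30 min RT; Triton permeabilization; Hoechst 2 ug/mL; HCS imaging 20x; nuclear diameter; gain/loss fit vs DMSO.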

[8] = ATG_CRE_CIS: Attagene CIS-FACTORIAL HepG2 Assay for human cAMP Responsive Element (CRE) binding protein 3 (AID 2282926); settings: HepG2 CRE cis-reporter, Attagene multiplexed mRNA; actives raise or lower the signal
Summary of the method: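 HepG2 cells transiently transfected with cis-element-driven multiple reporter transcription units; CRE reporter mRNA measured 24 h after dosing by RT-PCR, 6-FAM labelling, HpaI digestion and capillary electrophoresis. Bidirectional fit versus DMSO baseline.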

[9] = biological target: CCAAT/enhancer-binding protein beta (Homo sapiens) (UniProt P17676); assay: ATG_C_EBP_CIS: Attagene CIS-FACTORIAL HepG2 Assay for human CCAAT/Enhancer Binding Protein (C/EBP) beta (AID 2282927); settings: HepG2 Attagene cis-factorial transcription factor reporter; actives raise or lower the signal
Summary of the method: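 Endogenous C/EBPb-driven reporter transcripts measured in transfected human HepG2 cells at 24 h via RT-PCR and capillary electrophoresis of labelled fragments. Activity fitted in both directions relative to DMSO baseline.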

[10] = ATG_DR4_LXR_CIS: Attagene CIS-FACTORIAL HepG2 Assay for human Liver X Receptor (LXR), DR4 submotif (AID 2282929); settings: HepG2 Attagene DR4 cis-reporter, mRNA transcription; actives raise or lower the signal
Summary of the method: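 Measures endogenous transcription factor activity via a DR4-driven reporter transcript in human HepG2 cells. Compounds incubated 24 h; mRNA quantified by RT-PCR and capillary electrophoresis, analysed as gain or loss of signal versus DMSO.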

[11] = biological target: Aryl hydrocarbon receptor (Homo sapiens) (UniProt P35869); assay: ATG_Ahr_CIS: Attagene CIS-FACTORIAL HepG2 Assay for human Aryl Hydrocarbon Receptor (Ahr) (AID 2282930); settings: HepG2 AhR cis-factorial reporter transcription; actives raise or lower the signal
Summary of the method: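 Reporter mRNA levels, quantified by RT-PCR and fluorescent capillary electrophoresis, reflect endogenous AhR transcriptional activity in HepG2 cells carrying transfected cis-promoter reporter constructs. Readout at 24 h post-dose; gain or loss fitted against DMSO baseline.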

[12] = ATG_AP_1_CIS: Attagene CIS-FACTORIAL HepG2 Assay for human Activator Protein 1 (AP-1) (AID 2282931); settings: HepG2 Attagene cis-factorial AP-1 reporter mRNA; actives raise or lower the signal
Summary of the method: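 Bidirectional concentration-response fitting against DMSO controls. Underlying signal: reporter mRNA from cis-promoter constructs in transiently transfected HepG2, measured after 24 h by RT-PCR and capillary electrophoresis.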

[13] = ATG_AP_2_CIS: Attagene CIS-FACTORIAL HepG2 Assay for human Activator Protein 2 (AP-2) (AID 2282932); settings: HepG2 AP-2 cis-reporter, Attagene transcription factor profiling; actives raise or lower the signal
Summary of the method: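 Step one: transient transfection of HepG2 with reporter transcription units. Step two: 24 h chemical exposure. Step three: RNA extraction, RT-PCR, labelled fragment analysis by capillary electrophoresis; DMSO serves as baseline.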

[14] = ATG_BRE_CIS: Attagene CIS-FACTORIAL HepG2 Assay for human Bone Morphogenetic Protein (BMP) Response Element (BRE) (AID 2282933); settings: HepG2 BMP response element reporter, Attagene transcription factor profiling; actives raise or lower the signal
Summary of the method: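 Fluorescence-labelled reporter cDNA fragments, separated by capillary electrophoresis, gave the signal for this component of a 52-readout multiplex. HepG2 cells were transfected, exposed to chemicals for 24 h, and compared with DMSO using bidirectional fitting.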

[15] = biological target: Retinoic acid receptor alpha (Homo sapiens) (UniProt P10276); assay: ATG_DR5_RAR_CIS: Attagene CIS-FACTORIAL HepG2 Assay for human Retinoic Acid Receptor Alpha (RARE), DR5 submotif (AID 2282934); settings: HepG2 Attagene cis-factorial RARE DR5 reporter, mRNA; actives raise or lower the signal;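 as to AC50: reporter responds to endogenous RAR alpha beta and gamma in HepG2 not RARA alone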
Summary of the method: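 Reporter transcripts from a DR5-regulated unit, measured via RT-PCR plus capillary electrophoresis, reflect endogenous RAR activity in transiently transfected human HepG2 liver cells. Exposure lasted 24 h; gain or loss of signal scored against DMSO.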

[16] = APR_HepG2_p53Act_72hr: Apredica 72-hour HepG2 Assay for p53 Activation (AID 2282923); settings: high-content imaging, actives raise or lower the signal;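 also: average cellular p53 protein immunofluorescence intensity in HepG2 cells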
Summary of the method: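 HepG2 monolayers receive test compounds in duplicate at ten concentrations (0.39 through 200 uM) for 72 hr. They are then formaldehyde-fixed, antibody-labelled for p53, Hoechst-stained and imaged, with activity fitted bidirectionally versus DMSO.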

[17] = ATG_CMV_CIS: Attagene CIS-FACTORIAL HepG2 Assay for human CMV (Internal Marker) (AID 2282928); settings: HepG2 CMV promoter reporter, transcription factor profiling; actives raise or lower the signal;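 also: endpoint acts as a background internal control marker rather than a target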
Summary of the method: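 Cell system: HepG2, transiently transfected multiple reporter units under cis promoters. Exposure: 24 h. Detection: RT-PCR, FAM labeling, HpaI digestion, capillary electrophoresis. Analysis: bidirectional, DMSO baseline.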

Measured: AC50

Retinoic acid receptor alpha (Homo sapiens), sequence (P10276 whole entry, looked up): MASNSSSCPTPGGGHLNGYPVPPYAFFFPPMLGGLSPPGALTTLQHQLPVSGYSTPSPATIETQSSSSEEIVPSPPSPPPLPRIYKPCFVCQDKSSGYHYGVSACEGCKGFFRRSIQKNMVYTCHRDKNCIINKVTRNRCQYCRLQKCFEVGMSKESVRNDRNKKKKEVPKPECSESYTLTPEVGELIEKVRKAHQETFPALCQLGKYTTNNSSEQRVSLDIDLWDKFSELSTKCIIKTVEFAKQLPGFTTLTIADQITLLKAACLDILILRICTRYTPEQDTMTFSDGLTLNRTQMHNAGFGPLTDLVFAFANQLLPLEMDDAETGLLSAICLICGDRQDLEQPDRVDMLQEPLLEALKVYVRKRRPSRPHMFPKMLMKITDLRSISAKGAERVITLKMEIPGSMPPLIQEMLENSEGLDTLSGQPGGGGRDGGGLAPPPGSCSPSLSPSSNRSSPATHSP
Aryl hydrocarbon receptor (Homo sapiens), sequence (P35869 whole entry, looked up): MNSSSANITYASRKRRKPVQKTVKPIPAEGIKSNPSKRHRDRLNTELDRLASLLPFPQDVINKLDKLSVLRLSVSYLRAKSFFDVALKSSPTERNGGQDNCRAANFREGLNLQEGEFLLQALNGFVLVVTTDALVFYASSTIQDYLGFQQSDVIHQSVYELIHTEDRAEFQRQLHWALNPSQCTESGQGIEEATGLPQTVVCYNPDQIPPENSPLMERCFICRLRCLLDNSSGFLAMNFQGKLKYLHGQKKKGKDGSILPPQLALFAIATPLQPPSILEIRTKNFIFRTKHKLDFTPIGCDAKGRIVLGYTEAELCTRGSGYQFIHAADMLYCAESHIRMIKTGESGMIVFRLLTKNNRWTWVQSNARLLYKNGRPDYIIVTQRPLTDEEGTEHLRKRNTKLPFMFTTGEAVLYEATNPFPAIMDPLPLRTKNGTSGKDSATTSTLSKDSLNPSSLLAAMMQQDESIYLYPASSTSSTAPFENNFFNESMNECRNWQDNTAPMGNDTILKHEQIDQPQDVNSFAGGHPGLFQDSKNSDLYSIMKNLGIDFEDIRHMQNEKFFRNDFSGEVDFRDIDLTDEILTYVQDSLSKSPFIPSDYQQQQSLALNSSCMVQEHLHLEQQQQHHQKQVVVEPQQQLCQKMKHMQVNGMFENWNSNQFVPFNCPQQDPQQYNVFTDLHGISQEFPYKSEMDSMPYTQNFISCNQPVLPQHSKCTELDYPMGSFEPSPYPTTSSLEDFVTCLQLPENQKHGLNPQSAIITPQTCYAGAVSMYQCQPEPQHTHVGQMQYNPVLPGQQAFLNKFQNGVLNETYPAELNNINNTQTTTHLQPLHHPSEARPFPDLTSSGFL
CCAAT/enhancer-binding protein beta (Homo sapiens), sequence (P17676 whole entry, looked up, the tested form may be a part): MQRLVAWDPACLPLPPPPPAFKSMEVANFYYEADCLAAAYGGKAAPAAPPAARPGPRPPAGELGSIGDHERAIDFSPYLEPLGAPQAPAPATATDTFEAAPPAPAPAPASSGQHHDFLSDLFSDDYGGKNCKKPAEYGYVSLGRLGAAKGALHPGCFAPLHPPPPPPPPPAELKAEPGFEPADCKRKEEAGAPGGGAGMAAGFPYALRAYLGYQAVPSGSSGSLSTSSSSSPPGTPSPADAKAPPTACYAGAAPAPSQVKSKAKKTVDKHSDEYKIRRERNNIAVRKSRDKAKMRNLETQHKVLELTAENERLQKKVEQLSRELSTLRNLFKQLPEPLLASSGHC

CCCCCCCc1ccc(O)cc1
inactive: [1] | [2] | [3] | [4] | [5] | [6] | [7] | [8] | [9] | [10] | [11] | [12] | [13] | [14] | [15]

Nc1ccc2ccccc2c1
inactive: [1] | [2] | [3] | [4] | [5] | [6] | [16] | [7] | [8] | [9] | [17] | [10] | [12] | [13] | [14] | [15]
active: [11] 7.38 µM

ClC(Cl)(Cl)c1ccccc1
inactive: [1] | [2] | [3] | [4] | [5] | [6] | [16] | [7] | [8] | [10] | [11] | [12] | [13] | [14]

[N-]=[N+]=[N-]
inactive: [1] | [2] | [3] | [4] | [5] | [6] | [16] | [7] | [8] | [9] | [17] | [10] | [12] | [13] | [14]

CCOC(=O)c1ccccc1C(=O)OCC
inactive: [1] | [2] | [3] | [4] | [5] | [6] | [16] | [7] | [8] | [9] | [17] | [10] | [12] | [13] | [14] | [15]

CC(Cl)(Cl)C(=O)O
inactive: [1] | [2] | [3] | [4] | [5] | [6] | [7] | [8] | [9] | [17] | [10] | [11] | [12] | [13] | [14]

Cc1ccc(N)cc1N
inactive: [1] | [2] | [3] | [4] | [5] | [6] | [16] | [7] | [8] | [10] | [12] | [13] | [14]
active: [11] 5.24 µM

CNC(=O)Oc1ccc(N(C)C)c(C)c1
inactive: [8] | [9] | [17] | [10] | [11] | [12] | [13] | [14] | [15]

C=C(C)C(=O)OCC1CO1 (centres undefined)
inactive: [8] | [9] | [17] | [10] | [11] | [12] | [13] | [14] | [15]

Cc1ccc(O)cc1C
inactive: [1] | [2] | [3] | [5] | [6] | [16] | [9] | [17] | [10] | [11] | [13] | [14] | [15]

Cc1c([N+](=O)[O-])cc2c(c1[N+](=O)[O-])C(C)(C)CC2(C)C
active: [17] 100 µM | [14] 100 µM | [15] 2.78 µM
inactive: [8] | [9] | [10] | [11] | [12] | [13]

N#Cc1c(-c2ccc(Cl)cc2)[nH]c(C(F)(F)F)c1Br
inactive: [10] | [13] | [15]
active: [8] 0.019 µM | [9] 0.0342 µM | [17] 3.01 µM | [11] 0.0823 µM | [12] 0.0823 µM | [14] 8.08 µM

O=C(O)CF
inactive: [8] | [9] | [10] | [11] | [12] | [13] | [14]

c1cc2c3c(cccc3c1)CC2
inactive: [1] | [2] | [5] | [6] | [16] | [7] | [8] | [9] | [10] | [11] | [12] | [13] | [14] | [15]

CC(C)CBr
inactive: [8] | [9] | [17] | [10] | [11] | [12] | [13] | [14] | [15]

CCCCC(CC)COC(=O)c1c(Br)c(Br)c(Br)c(Br)c1C(=O)OCC(CC)CCCC (centres undefined)
inactive: [8] | [9] | [17] | [10] | [11] | [12] | [13] | [14] | [15]
